Laboratory results: PubChem BioAssay

Experiment: binders of probe aFGF2 on microarray, primary screen, stem cell growth factor project, biochemical, small-molecule microarray, fluorescence 635/667 (AID 1067);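 also: measures binding of biotinylated aFGF2 protein to printed compounds on slides; z-score merges feature fluorescence and signal-to-noise across triplicate slides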
Details: higher = more signal

First: COC(=O)C1=C(C)[C@@H](O)[C@@H](C)[C@H](c2c(OC)c(OC)c(C)c(OC)c2OC)O1
Second: CC(=O)OC[C@H]1O[C@@H](ON=C[C@@H](C)[C@H](OCc2ccccc2)C(C)C)[C@H](OC(C)=O)[C@@H](OC(C)=O)[C@@H]1OC(C)=O
The composite z-score of the first is lower: -0.131 for the first, -0.0959 for the second.

Going from `CC(C)C[C@@H]1NC(=O)[C@H]2C[C@@H](C(=O)O)[C@@H](c3ccc(O)cc3)N2C1=O` to `CCN1C(=O)[C@H]2[C@H]3[C@H](O)[C@H](O)CC(=NOC[C@@H](C)[C@H](OCc4ccccc4)C(C)C)[C@@H]3CC[C@H]2C1=O`, the composite z-score falls from -0.087 to -0.128.

Compared with `COc1ccc(O[C@@H]2[C@H](O)CO[C@H]2C=CC#Cc2ccccc2)cc1`, `COC(=O)[C@]1(CO)N=C(c2ccc(OCCCO)cc2)O[C@@H]1c1ccccc1N=[N+]=[N-]` is higher in composite z-score: -0.159 for the first, -0.0614 for the second.

Compound `CCCCCN1CC=CC23O[C@@H]4C=CCOC(=O)[C@@H]4[C@H]2C(=O)N(CCCCCCO)[C@@H]3C1=O` (stereo not given in full) has a composite z-score of -0.133.

Experiment: binders of probe aFGF10 on microarray, primary screen, stem cell growth factor project, biochemical, small-molecule microarray, fluorescence 635/667 (AID 1071);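 also: score merges 667 nm spot intensity and signal to noise from triplicate slides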
Details: higher = more signal

First: Cc1ccc(C2CC=C(C(=O)O)CN2S(=O)(=O)c2ccc(C)cc2)cc1 (stereo not given)
Second: CN(C)C(=O)[C@@]1(Cc2ccccc2)N=C(c2ccc(OCCCO)cc2)O[C@H]1c1ccccc1CN=[N+]=[N-]
The composite z-score of the first is lower: 0.0852 for the first, 1.13 for the second.

Compared with `COc1ccc([Si](C)(C)[C@H]2[C@H](CC(=O)N3CCC[C@H]3CO)O[C@@]3(C(=O)N(Cc4cccc(N5C(=O)COc6ccccc65)c4)c4ccccc43)[C@@H]2C)cc1`, `COCCOC(=O)N1C(=O)[C@@]2(c3cc(C#CC4(O)CCCCCC4)ccc31)[C@H](c1ccc(OCCO)cc1)N1[C@H](c3ccccc3)[C@H](c3ccccc3)OC(=O)[C@H]1[C@@H]2C(=O)NC[C@H](O)c1ccccc1` is lower in composite z-score: 0.893 for the first, 0.66 for the second.

First: CC(CCN1CCc2nc(-c3ccccc3)c(-c3ccccc3)cc2C1)=NOC[C@@H](C)[C@H](OCc1ccccc1)C(C)C
Second: COc1ccc(OC[C@H]2Cc3c(-c4ccccc4)nc4c(c3CO2)CN(CCOc2ccccc2)CC4)cc1
The composite z-score of the first is lower: -0.756 for the first, 0.79 for the second.

Going from `CN1C(=O)C2C(C1=O)C1C=C(CCCO)C2C(c2ccc(CN3CCCC3)cc2)N1C` (stereo not given) to `CCOC(=O)CCN1C(=O)[C@H]2[C@H]3[C@H](O)[C@H](O)CC(=NNC(=O)OCc4ccc(OC)cc4)[C@@H]3CC[C@H]2C1=O`, the composite z-score rises from -0.302 to 0.0569.

First: CCc1cc2c(nc1CC)CCN(CCC(C)=NO[C@@H](C)c1cc(-c3c(C)cc(C)cc3C)no1)C2
Second: COc1ccc(O[C@H]2C=C[C@@H](c3ccccc3)O[C@@H]2COC(=O)CCC(C)=NO[C@@H](C)c2cc(-c3c(C)cc(C)cc3C)no2)cc1
The composite z-score of the first is higher: -0.298 for the first, -0.522 for the second.

Going from `CS(=O)(=O)CCOC(=O)C1=CC(CCCO)=CC(c2cccs2)N(Cc2cccc(OC(F)(F)F)c2)C=C1C(=O)OCCS(C)(=O)=O` (stereo not given) to `CCCCC(=C=CC[C@H](O)c1ccccc1OCCO)C[C@H](O)COCc1ccccc1`, the composite z-score falls from 0.0557 to -0.249.

Compared with `O=C1CCCC=C1C(O)CCOCc1ccccc1` (stereo not given), `Cn1c(=O)n2n(c1=O)[C@H]1[C@H](O)[C@@H]3O[C@@H]3C(=NOC[C@@H](O)COCc3ccco3)[C@H]1CC2` is higher in composite z-score: 0.0674 for the first, 0.296 for the second.

First: CC(C)=CCCC(C)=CCON=C1[C@H]2CCn3c(=O)n(Cc4cc5c(cc4Cl)OCO5)c(=O)n3[C@H]2[C@H](O)[C@@H]2O[C@H]12
Second: O=C1C2=CC[C@H]3C(=O)N(Cc4ccc5c(c4)OCO5)C(=O)[C@H]3[C@H]2[C@H](O)[C@@H]2O[C@H]12
The composite z-score of the first is lower: 0.262 for the first, 0.375 for the second.

Compared with `CO[C@@H]1COC(=O)CC=C[C@@H](C)[C@@H]2C=C[C@H](O)[C@@H](COC(=O)[C@H](C)NC(=O)CC=C[C@H]1C)O2`, `C[C@@H]1C=CCC(=O)OC[C@H](C)C(=O)N2CCC[C@H]2C(=O)OC1` is higher in composite z-score: 0.321 for the first, 0.349 for the second.

Going from `CC(C)c1ccc(NN2C(C(O)c3ccc4c(c3)OCO4)C=CC3C(=O)N(c4ccccc4)C(=O)C32)cc1` (stereo not given) to `C=C(/C(=C/C[C@@H](OC(=O)c1ccncc1)c1ccc(OCCO)cc1)c1cnc2ccccc2c1)C(C)C`, the composite z-score falls from 0.839 to 0.128.

Going from `COc1ccc(COC(=O)NN=C2C[C@@H](O)[C@@H](O)[C@@H]3[C@@H]4C(=O)N(c5ccc(F)cc5F)C(=O)[C@@H]4CC[C@@H]23)cc1` to `COC(=O)[C@H](C)NC(=O)CCC1CC(OC(=O)NCc2cccc3ccccc23)CC2(CCCC(COC(=O)NCCc3ccc(Cl)cc3)O2)O1` (stereo not given in full), the composite z-score rises from -0.299 to 0.487.

`CCCNC(=O)OC[C@H]1O[C@H](CCON=CC[C@@H]2C=C[C@H](OC(C)=O)[C@@H](COC(C)=O)O2)C=C[C@@H]1Oc1ccc(OC)cc1` showed a composite z-score of 0.423.
